Assay outcomes (PubChem)
ATXN viability = cell viability loss in ATXN counter-screen; S2 cells (HEK-293 line with an ATXN2-luciferase reporter) viability, CellTiter-Fluor protease fluorescence, 24 h; Potency, µM (top dose mostly 56.7 µM), usual class: cytotoxic; 0.49% of 400,000 active; AID 651635; note: nearly all actives have a fitted effect of over 40% in size
TGFb inhibitor = inhibitors of TGF-b signaling; AID 588855; 1.2% of 410,000 active; Potency, µM (top dose mostly 46.1 µM), inactives show at the highest dose activity, negative = inhibition, most hits filed as inhibitors; HepG2 CAGA-GFP TGF-b/SMAD3 reporter, GFP fluorescence, 18 h; TGF-beta stimulated, 500 pg/mL final; note: % is set by controls: 0 for no effect and ±100 for the full control effect; nearly all actives have a fitted effect of over 65% in size
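Per well, imaged GFP fluorescence of HEPG2 CAGA-GFP cells gives the signal; cells get compound, then TGF-beta (500 pg/mL final), 18 h at 37 degrees C; %Activity versus -TGF-beta and +DMSO controls.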
HepG2 viability = HepG2 cytotoxicity, counter-screen for TGF-b inhibitors; HepG2 CAGA-GFP viability, ATP luminescence, 18 h; Potency, µM (doses to about 46.1 µM), for inactives: at the top dose activity change, negative = cytotoxicity, actives largely listed as cytotoxic; 0.76% of 410,000 active
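HepG2 CAGA-GFP cells (1000/well, DMEM with 1% FBS) received compound, then TGF-beta at 500 pg/mL final, and were incubated 18 hours at 37 degrees C. Viability was read by CellTiter-Glo luminescence. Media-only wells were set as complete cell-killing and DMSO as no toxicity.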
ATXN2 expr inh = ATXN2 expression inhibition | HEK-293 ATXN2-luciferase reporter, luminescence, 24 h | 0.72% of 360,000 active | Potency, µM (highest dose often 57 µM), for inactives: at the highest dose activity change, negative = inhibition, actives largely listed as inhibitors; note: % is set by controls: 0 for no effect and ±100 for the full control effect; nearly all actives have a fitted effect of over 55% in size
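qHTS (up to 57 uM final) was run with 24 h compound exposure of reporter cells at 37 °C. Each well was multiplexed: SteadyGlo luminescence measured ATXN2-luciferase expression after a fluorogenic Gly-Phe-AFC viability readout (25 uM final).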
A549 viability = kills or reduces viability of A549 cells in Nrf2 counter-screen; 0.16% of 390,000 active; AID 504648; Potency, µM (series often up to 46 µM), for the others: at the top dose activity change, negative = cytotoxicity, most hits filed as inhibitors; A549 ARE-Fluc cells, CellTiter-Fluor viability, 18-24 h; note: % is set by controls: 0 for no effect and ±100 for the full control effect
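A549 ARE-Fluc cells in 5% FBS OPTI-MEM, 5000 cells/well, rested 2 h then exposed to compounds in concentration-response for 18-24 h at 37 °C. Viability by CellTiter-Fluor fluorescence (Ex 405/Em 525) after 30 min; luciferase luminescence (BugLite, 15 min, RT) read afterwards.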
Nrf2 block = Nrf2 pathway inhibition; A549 ARE-Fluc reporter, luciferase luminescence, 18-24 h; Potency, µM (highest dose often 46 µM), without a hit: at the top dose activity change, negative = inhibition, usual class: inhibitors; 2.1% of 360,000 active; note: % is set by controls: 0 for no effect and ±100 for the full control effect; nearly all actives have a fitted effect of over 60% in size
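Nrf2 function is reported as luminescence of an ARE-controlled luciferase in A549 cells. Compounds were tested at several concentrations, and a CellTiter-Fluor read on the same wells flagged cytotoxicity.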
An asterisk follows results filed as active; i = inactive; ? = inconclusive; nt = not tested or not shown; ! = not confirmed by another sample; [ ] = another dose, or the depositor's remark. Only some compounds are listed: those with a hit (about 3.8% of all), similar ones and a draw of the others. Calls come from the whole dose curve; as a rule, active = well fitted curve in the direction sought with a large enough effect; inconclusive = small, poorly fitted or top-dose-only effect, or another doubt; inactive = no such curve, though single readings can be large; an effect the other way counts as inactive or inconclusive. Potency is the fitted concentration of half-maximal effect.

SMILES | ATXN viability | TGFb inhibitor | HepG2 viability | ATXN2 expr inh | A549 viability | Nrf2 block
O=C(COc1ccc(Cl)cc1)N(c1ccc(Cl)cc1)C1CN2CCC1CC2 (stereo unspecified) | ? | 14.1µM* | -97.4% | -26.3% | -1.0% | 0.3%
C=C(C=O)C[C@@H]1C[C@H](O)C2OC3C[C@]4(C)OC5/C=C\CC6OC7C(CC=CCC6OC5CCCC4OC3CC2O1)OC1CC2OC3CC(=O)OC3C[C@@H](C)C[C@@]2(C)OC1C[C@@H]7C (stereo partly specified) | 1.78µM* | ? | nt | 1.58µM* | 8.1% | 2.5%
CCOC(=O)[C@]12Cc3cc(OC)ccc3[C@H]1N(C)C(=O)c1cc(OC)ccc12 | 14.1µM* | nt | nt | ? | nt | nt
COC(=O)C1=C(c2ccc(-c3ccccc3)c(F)c2)C[C@@H]2CC[C@H]1N2C(=O)N1CCCC1 | ? | ? | -27.6% | ? | -1.3% | 20.6µM*
CC1(C)CSC(=NCc2ccccc2)N1 | i | 8.91µM* | -32.1% | nt | ? | -5.1%
CC1CCC(C(C)C)C(OC(=O)Cn2c(COc3ccccc3)[n+](C)c3ccccc32)C1 (stereo unspecified) | 25.1µM* | 12.6µM* | 20µM* | ? | ? | ?
O=c1[nH]c(O)c(C=NC2CCCCC2)c(=O)[nH]1 | ? | 5.3% | 0.631µM* | 0.3% | -10.1% | -18.3%
CN(C)C(=O)O/N=C(\N)COc1ccc(C(C)(C)C)cc1 | ? | ? | -98.2% | nt | 20.6µM* | ?
CCN(CC)c1ccc(C=C2C(=O)NC(=S)NC2=O)cc1 | ? | 17.8µM* | 15.8µM* | nt | -6.0% | ?
CSCCC(c1nnnn1Cc1ccccc1)N1CCC(n2c(=O)[nH]c3ccccc32)CC1 (stereo unspecified) | 14.1µM* | ? | -16.4% | ? | nt | nt
S=C(SSC(=S)N1CCCCC1)N1CCCCC1 | 10µM*! | nt | nt | -90.4% | nt | nt
Cc1ccc(S(=O)(=O)c2nc(-c3ccccc3Cl)oc2N(C)C2CCN(C)CC2)cc1 | ? | ? | 11.2µM* | -32.8% | ? | 2.1%
CCCCN1CCS(=O)(=O)N(Cc2ccccc2Br)CC(C(=O)OC)C1 (stereo unspecified) | i | ? | 0.3% | -9.6% | -2.6% | 12.5%
COC(=O)C1=C(c2ccc(-c3ccccc3)c(F)c2)C[C@@H]2CC[C@H]1N2C(=O)N1CCCCC1 | ? | ? | -5.5% | ? | -20.8% | ?
Cc1ccc(Cl)cc1NC(=O)N(Cc1ccc2c(c1)OCO2)C1CCN(Cc2ccccc2)CC1 | i | ? | -22.7% | ? | -24.3% | -9.9%
NC(N)=N/N=C/c1ccc(N(c2ccccc2)c2ccccc2)cc1 | nt | 12.6µM* | 7.94µM* | nt | -8.4% | -18.1%
COC(=O)C1=C(c2ccc(Cl)c(C(F)(F)F)c2)C[C@@H]2CC[C@H]1N2C(=O)NCc1ccco1 | ? | ? | -5.0% | -28.5% | 5.0% | -8.9%
COC(=O)C1=C(c2cccc(OC)c2OC)C[C@@H]2CC[C@H]1N2C(=O)N1CCC(C)CC1 | i | 7.9% | 13.5% | 5.6% | -8.8% | -3.2%
CC(C)(C)n1ncc2c(=O)n(Cc3cccc(Cn4cnc5c(cnn5C(C)(C)C)c4=O)c3F)cnc21 | i | ? | -29.6% | -2.1% | ? | 5.17µM*
CN1CC[C@@]2(C)c3cc(O)ccc3N(C)[C@@H]12 | 14.1µM* | ? | 17.8µM*! | -22.3% | 23.1µM* | -3.5%
C[C@H](CO)N1C[C@H](C)[C@@H](CN(C)C(=O)Oc2cccc3ccccc23)OCc2cn(nn2)CCCC1=O | i | -7.8% | -53.2% | -6.5% | nt | nt
C=C[C@@H]1C2=CCOC(=O)C2=CO[C@H]1O[C@@H]1O[C@H](CO)[C@@H](O)[C@H](O)[C@H]1O | i | ? | 14.2% | 12.3% | -8.6% | -1.4%
CN1[C@H]2CC(=O)C[C@@H]1[C@@H](O)C2 | i | nt | nt | nt | nt | nt
Cc1ccc(CN2C(=O)c3ccccc3Sc3ccc(C(=O)N4CCC5(CC4)OCCO5)cc32)cc1 | nt | ? | -37.0% | nt | -11.3% | nt
CCCCCCC(=O)N/N=C/c1c(O)n(CCCC)c(=S)[nH]c1=O | i | 29.0% | 14.3% | ? | -16.0% | 20.6µM*
SMILES | ATXN viability | TGFb inhibitor | HepG2 viability | ATXN2 expr inh | A549 viability | Nrf2 block
Clc1ccc(COC(Cn2ccnc2)c2ccc(Cl)cc2Cl)cc1 (stereo unspecified) | ? | ? | -94.5% | 35.5µM*! | -20.7% | ?
CCCCCCCCn1sccc1=O | nt | 5.62µM* | -96.8% | 25.1µM* | -3.8% | 16.2%
COc1ccc(CN2CCN(C(=O)COc3ccc4ccccc4c3)CC2)c(OC)c1 | i | -29.2% | -16.3% | -28.7% | -19.6% | ?
O=C(c1ccc2c(c1)N(Cc1ccc(F)cc1Cl)C(=O)c1ccccc1S2)N1CCC2(CC1)OCCO2 | nt | 11.2µM* | -19.1% | nt | -13.6% | nt
COc1ccc(OC)c(CC(C)N)c1 (stereo unspecified) | ? | nt | nt | 2.3%[116 µM] | nt | nt
COc1cc([N+](=O)[O-])c2nc(C)ccc2c1[N+](=O)[O-] | 28.2µM* | ? | -72.1% | -24.6% | -8.4% | -7.1%
Cn1c(O)c(C=NC2CCCCC2)c(=O)[nH]c1=S | i | -4.6% | -6.8% | 0.0% | 4.6% | 7.5%
COc1ccc(Cc2nccc3cc(OC)c(OC)cc23)cc1OC | i | 2.2% | -23.7% | ? | 2.4% | 14.6µM*
COC(=O)C1=C(c2ccc(-c3ccccc3)c(F)c2)C[C@@H]2CC[C@H]1N2C(=O)N1CCc2cc(OC)c(OC)cc2C1 | ? | -28.0% | -12.6% | ? | -14.4% | 16.4µM*
CC(C)c1ccc(N2C(=O)NC(=O)/C(=C\c3cnc(-c4ccccc4)nc3)C2=O)cc1 | i | 159.1% | -23.5% | 13.7% | -3.4% | ?
CCCCn1c(=O)c(C(=O)Nc2ncccc2C)c(O)c2ccccc21 | i | 8.2% | -18.4% | -14.8% | -17.8% | ?
CCOC(=O)[C@]12Cc3cc(C)ccc3[C@H]1N(Cc1ccccc1)C(=O)c1cc(OC)ccc12 | 31.6µM* | nt | nt | ? | nt | nt
C[C@H]([C@H](O)CCC(C)(C)O)[C@H]1CC[C@@]2(O)C3=CC(=O)[C@@H]4C[C@@H](O)[C@@H](O)C[C@]4(C)[C@@H]3CC[C@]12C | nt | nt | nt | 8.1% | nt | nt
Cc1cc2c(cc(C(=O)N3CCC(C(=O)NC4CCCC4)CC3)n2Cc2c(F)cccc2Cl)o1 | ? | ? | -22.1% | ? | -21.7% | 16.4µM*
COc1ccccc1OP(=O)(Nc1ccc(Br)cc1)Oc1ccccc1OC | i | 15.8µM* | -79.2% | -22.1% | ? | ?
Oc1c(Cl)cccc1Cc1cc(Cl)cc(Cl)c1O | i | 11.2µM* | -29.3% | ? | 0.9% | -4.6%
